# Results published in the supplement of paper PMC6555819.
# Experiments:
# Assay in all cases: PBM binding z-score (relative to random genomic background probes); higher = stronger binding; sequences stand for … in GC…GCGATTGACAGCGTAGAATGAAGG
# [1] = system: FXR:RXRa (NR concentration 270 nM, RXRa partner concentration 90 nM)
# Procedure, shortened: (§1)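 Random background probes are the reference for binding z-scores. These scores derive from regression-normalized fluorescence on custom Agilent 4×180K protein-binding microarrays incubated 1 h with ligand-free nuclear receptor dimers. Binding was detected with antibodies against each partner (one per run).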
# [2] = system: LXRa:RXRa (NR concentration 270 nM, RXRa partner concentration 90 nM)
# Procedure, shortened: as §1
# [3] = system: LXRa homodimer (NR concentration 270 nM)
# Procedure, shortened: as §1
# [4] = system: LXRb:RXRa (NR concentration 270 nM, RXRa partner concentration 90 nM)
# Procedure, shortened: as §1
# [5] = system: LXRb homodimer (NR concentration 270 nM)
# Procedure, shortened: as §1
# [6] = system: PPARa:RXRa (NR concentration 270 nM, RXRa partner concentration 90 nM)
# Procedure, shortened: as §1
# [7] = system: PPARg:RXRa (NR concentration 180 nM, RXRa partner concentration 90 nM)
# Procedure, shortened: as §1
# [8] = system: PPARg:RXRa 270nM:90nM, anti-RXR (NR concentration 270 nM, RXRa partner concentration 90 nM)
# Procedure, shortened: as §1
# [9] = system: PPARg:RXRa 30nM:10nM, anti-RXR (NR concentration 30 nM, RXRa partner concentration 10 nM)
# Procedure, shortened: as §1
# [10] = system: PPARg:RXRa 90nM:30nM, anti-RXR (NR concentration 90 nM, RXRa partner concentration 30 nM)
# Procedure, shortened: as §1
# [11] = system: PPARg:RXRa DBDmut IVT, anti-RXR (DBD mutation: RXRa K156A/R161A, NR concentration 270 nM, RXRa partner concentration 90 nM)
# Procedure, shortened: as §1
# [12] = system: PPARg:RXRa IVT, anti-PPARg (NR concentration 270 nM, RXRa partner concentration 90 nM)
# Procedure, shortened: as §1
# [13] = system: PPARg DBDmut:RXRa IVT, anti-PPARg (DBD mutation: PPARg1 K132A/R137A, NR concentration 270 nM, RXRa partner concentration 90 nM)
# Procedure, shortened: as §1
# [14] = system: PPARg DBDmut IVT, anti-PPARg (DBD mutation: PPARg1 K132A/R137A, NR concentration 270 nM)
# Procedure, shortened: as §1
# [15] = system: PPARg homodimer (NR concentration 180 nM)
# Procedure, shortened: as §1
# [16] = system: PXR:RXRa (NR concentration 270 nM, RXRa partner concentration 90 nM)
# Procedure, shortened: as §1
# [17] = system: PXR homodimer (NR concentration 270 nM)
# Procedure, shortened: as §1
# [18] = system: RARa:RXR (NR concentration 270 nM, RXRa partner concentration 90 nM)
# Procedure, shortened: as §1
# [19] = system: RARa homodimer (NR concentration 270 nM)
# Procedure, shortened: as §1
# [20] = system: RARb:RXRa (NR concentration 270 nM, RXRa partner concentration 90 nM)
# Procedure, shortened: as §1
Sequence,PBM binding z-score [1],PBM binding z-score [2],PBM binding z-score [3],PBM binding z-score [4],PBM binding z-score [5],PBM binding z-score [6],PBM binding z-score [7],PBM binding z-score [8],PBM binding z-score [9],PBM binding z-score [10],PBM binding z-score [11],PBM binding z-score [12],PBM binding z-score [13],PBM binding z-score [14],PBM binding z-score [15],PBM binding z-score [16],PBM binding z-score [17],PBM binding z-score [18],PBM binding z-score [19],PBM binding z-score [20]
TCTCGGAGGACGCGAAAGGTCAGAGCTCGACATC,2.41,3.21,1.27,2.37,-0.501,3.2,1.67,3.46,2.47,3.21,0.887,0.996,1.57,0.428,2.2,3.7,0.0066,4.09,0.692,3.89
AGAATGAGGTTACCAATGATCAGGGAAACGCTTG,1.77,3.21,-0.495,1.67,-0.399,3.33,2.55,2.4,1.21,1.7,3.69,3.24,1.14,0.416,0.494,1.05,-0.11,1.83,0.362,2.03
CGTACAAGGTCAAGGTCAGTGAAAGAGACTCGAA,7.99,5.91,1.33,5.06,1.34,6.47,7.35,6.73,3.62,5.87,4.64,5.48,1.83,0.837,4.4,5.27,1.65,5.96,2.4,5.65
GCTTACGGGTCAAAGGTTCTAGCATGAATAGAAT,6.11,4.09,-0.0816,4.09,-0.186,5.91,8.84,7.78,7.78,8.24,5.13,5.05,0.842,0.712,1.45,4,0.0267,5.93,0.382,3.82
CGTCCAAGGTCAAAGCTCAGTGAAGAGATGACGG,7.32,5.36,0.938,3.83,0.937,5.37,4.98,5.4,2.13,4.12,3.54,3.35,0.259,-0.242,3.06,3.96,0.865,4.6,1.16,5.14
TTACCAAGGTGAAAGGTCCTTGATGCACGCCTTG,1.03,1.02,-0.388,1.06,-1.03,3.88,5.66,6.39,4.88,6.09,2.49,4.34,-0.24,0.133,0.166,1.1,-0.666,2.31,-0.838,1.93
ATCTCTAGGTAACGAAGTTCAGTGAATGCCGAAC,0.145,0.276,0.427,0.411,0.414,0.915,0.812,1.02,0.0863,0.766,3.22,2.82,0.456,0.901,0.161,1.14,0.916,0.507,0.64,1.14
AGTTACGGGTCAACGAGGTTATAGCACGCGTATA,6.05,5.15,0.781,4.47,0.793,5.63,5.57,5.55,2.17,4.38,2.76,3.97,0.585,1.05,1.48,5.12,2.21,4.6,0.766,4.16
TTACCAAGGTGAGCTGAGGTCGTTGAGCCAACTC,1.91,1.27,-0.402,0.809,-1.19,1.84,-0.225,0.876,-0.207,0.236,0.949,1.75,-0.809,-0.728,-0.0553,5.03,0.369,2.08,-0.816,1.76
AGAACGATGGCAATGAGTTGATAGCACGGGTGGC,-0.517,-0.814,-0.366,-1.05,-0.645,-0.643,0.654,-0.25,-0.674,-0.599,-0.597,-0.751,0.0197,-0.258,-0.596,-0.563,-0.0123,-0.325,-0.149,-0.604
AGAACGAGGGCACGCTGAGTTGATCGCAGAGTAG,0.98,0.604,-0.623,0.0852,-0.872,2.16,1.93,1.66,0.193,0.789,4.59,4.13,0.408,-0.362,-0.239,1.53,0.103,0.735,-1.04,2.57
CTCGAAAAGTCGGTTGAGGTGAGTATACGGATAA,0.673,0.0454,-0.319,-4.02e-05,-0.053,0.458,-0.07,-0.172,0.085,-0.0769,-0.249,0.59,-0.0972,-0.5,0.0605,-0.0703,-0.0272,1.45,0.0114,0.371
ATCTCTAGGTAACAAGTTCACTGAAAGAGAGGAC,1.15,1.44,1.22,1.56,0.913,2.74,2.49,2.9,1.37,2.56,3.4,3.15,1.22,1.68,1.6,2.83,2.82,2.02,0.943,2.18
GGAACGAGGGCAAGCTGATAGCAGAGTTTGATGG,0.351,0.065,-0.473,0.0396,-1.04,1.37,0.979,0.733,-0.285,0.3,3.83,2.53,-0.705,-0.924,-0.391,0.149,0.429,-0.0859,-0.744,2.46
ACTATTAGTTGATTTAGGGCAACCGATACGACGC,0.352,0.0302,0.44,0.0865,1.19,0.816,0.99,0.588,0.446,0.717,1.57,2.39,2.12,1.32,1.41,0.00966,0.993,0.345,1.47,0.582
CGTCCAAAGTCAATGCTAGGTCAGTGAAAGCATT,0.216,0.789,0.816,0.482,-0.125,0.696,-0.177,-0.216,-0.538,-0.284,0.0357,0.544,-0.669,-0.616,1.04,0.434,-0.027,1.07,0.396,1.68
TCATATAGGTAAAAGGTTAAAGTCGGTGTGGTAA,3.06,3.43,1.29,3.39,0.553,5.77,10.2,8.8,9.29,9.7,4.98,5.34,1.14,1.22,2.21,3.01,1.15,4.32,2.65,2.64
ATATGTAGATTAGCTGGGGTCATTCAGACTAGGC,3.43,3.51,1.55,4.27,1.51,4.33,1.45,2.53,0.88,1.9,1.08,1.54,1.36,1.4,1.47,5.46,2.56,5.47,1.07,2.59
ATCGCTAGGTAAAGTTCAGTGAAAGATCGATAGA,0.349,1.22,0.609,0.692,-0.361,1.81,1.85,3.26,1.49,2.75,-0.192,0.414,-0.0288,-0.241,0.606,1.42,1.26,0.812,-0.216,2.37
CCTATTACTTGACCATAAGGGCAACCGAAGCTCG,1.19,0.716,0.834,1.06,1.31,0.711,0.8,0.339,0.281,0.247,0.621,0.836,0.25,1.09,1.41,0.749,1.2,1.05,2.03,1.61
ATCTGTAGGTTAGCTGGGGTCATTCAGACTAGGC,3.92,6.12,3.25,4.61,1.64,4.22,2.15,3.26,0.98,2.02,2.69,2.92,1.42,1.67,2.28,6.74,4.22,6.24,1.28,3.19
TCTGCTAGGTCAGTTGGTCTGCTAACGAGCTGCC,0.643,0.261,-0.897,-0.119,0.334,0.9,-0.466,1.02,0.751,1.14,2.62,2.53,0.337,-0.177,-0.432,-0.155,-1.02,0.136,-1.16,3.25
TCTTGTAGATCAATAGAGGTTAGGAAAGTGCGCT,1.24,1.49,0.276,0.914,0.11,1.62,0.163,2.04,3.13,2.57,2,0.75,0.694,0.358,0.823,2.06,0.156,1.41,0.518,0.535
CCTCAGAGGACAACAGGAGGTCAGAGCTGCCAGA,1.05,2.25,2.4,1.34,-0.195,2.09,0.662,0.51,-0.374,-0.163,0.559,0.422,-0.428,-1.85,1.69,2.04,0.295,2.24,0.569,3.46
GCTAGATGGTCAGTAAAAGGTCACACACCGGTCG,3.28,4.21,4.31,4.17,0.588,4.58,2.79,3.94,1.99,3.21,0.38,2.57,0.624,-0.0918,3.76,4.83,0.89,5.65,2.5,4.43
GCTCGGAGGACAAGGTTAGAGCTTTGTCCGTAGA,-0.181,-0.186,-1.07,-0.329,-0.89,0.169,-0.843,0.0367,-1.07,-0.395,-0.578,-0.435,-1.46,-0.888,-0.772,-0.186,-0.847,-0.266,-1.1,1.45
ACAGACAGGTGAGAGAAGGTAACTCAGCTGGACG,0.34,-0.0792,-0.413,-0.366,-0.81,0.165,0.832,-0.247,0.0838,0.154,0.676,0.706,0.0985,-0.367,-0.0826,-0.372,-0.505,0.102,-0.00725,0.565
TCTAGCAGGCCAGAGGGTCACTCAGGAGGTACGG,1.25,1.15,-0.544,0.792,-1.23,2.35,1.43,2.66,2,2.55,1.15,0.889,-0.476,-0.637,0.195,1.35,-0.32,2.12,-0.425,2.28
CAAACTAGGTCGAGAGGTCAAAGTCCGCTTCCCG,5.34,5.53,4.87,4.61,1.17,5.6,6.98,6.37,4.44,6.54,5.89,6.2,0.871,-0.159,2.68,5.25,1.9,5.44,1.21,4.24
